The list is not random: actives were taken first. Their share in the collection is about 11%.
hNpr1 antagonist: human Npr1 receptor antagonism; hit rate 1.6% among 76,000; P16066; HEK293 hNpr1 GloSensor cGMP, ANP-stimulated luminescence; Potency, µM (doses to about 46.3 µM), most hits filed as inhibitors; calls by dose curve; note: nearly all actives have a fitted effect of over 60% in size
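HEK293 cells stably expressing human Npr1 and cGMP GloSensor pGS-40F, loaded 2 h with 2% GloSensor reagent, given compound 30 min at room temperature. Luminescence read before and 20 min after 0.1 nM hNppA.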
3T3 cytotox: NIH 3T3 cell cytotoxicity | NIH 3T3 viability, CellTiter-Glo ATP luminescence, 48-72 h | Potency, µM (highest dose often 96.7 µM), usual class: inhibitors | hit rate 4.3% among 94,000; note: nearly all actives have a fitted effect of over 55% in size
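Cytotoxicity was measured by CellTiter-Glo ATP luminescence after 48 or 72 h compound exposure at 37 °C. Mouse NIH 3T3 fibroblasts were seeded at 400 cells/well and dosed by 23 nL pin transfer.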
Luciferase inh: blocks purified firefly luciferase enzyme activity; purified P. pyralis luciferase, luminescence, biochemical; Potency, µM (titrated, usually from 115 µM), most hits filed as inhibitors; hit rate 2.5% among 76,000; AID 1347043; note: nearly all actives have a fitted effect of over 65% in size
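Luminescence read by CCD imaging after purified firefly luciferase (10nM final) was added to substrate buffer holding 10uM D-luciferin and 10uM ATP, pH 7.5, pre-dosed with compound.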
HEK cytotox: HEK 293 cell cytotoxicity; HEK 293 viability, ATP luminescence (CellTiter-Glo), 48-72 h; hit rate 6.6% among 94,000; Potency, µM (highest dose often 115 µM), usual class: inhibitors; note: nearly all actives have a fitted effect of over 60% in size
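Pintool-delivered compounds were incubated with HEK 293 cells (250 cells/well) at 37 degree Celsius for 48 or 72 hr. ATP-dependent luminescence (CellTiter-Glo) then reported remaining viable cells.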
Each line names hits and unclear results; the compound was inactive in the other large screens. Unless noted, calls come from the whole dose curve; as a rule, active = well fitted curve in the direction sought with a large enough effect; inconclusive = small, poorly fitted or top-dose-only effect, or another doubt; inactive = no such curve, though single readings can be large; an effect the other way counts as inactive or inconclusive.

CCOC(=O)C[C@@H]1C[C@@H](C(C)C)[C@H](CNS(=O)(=O)c2ccc(OC)cc2)C=C1C	3T3 cytotox inconclusive, HEK cytotox 40µM
COC(=O)[C@H](Cc1ccccc1)NC1CCN(c2cccc(NC(=O)CC3CCCC3)c2)CC1	hNpr1 antagonist inconclusive, 3T3 cytotox inconclusive, HEK cytotox 40µM
O=C(C1CCOC1)N1CC(Oc2cccc(-c3nc(-c4ccccc4)no3)c2)C1 (centres undefined)	3T3 cytotox inconclusive, Luciferase inh 45µM, HEK cytotox inconclusive
Cc1cnc(-c2ccccc2)n1CCN	none
COc1ccc(-c2cc(N3CCCC(NC(=O)c4ccc(OC)c(F)c4)C3)n[nH]2)cc1 (centres undefined)	3T3 cytotox inconclusive, Luciferase inh inconclusive, HEK cytotox 40µM
COc1ccc(C(=O)N2C[C@@H]3C[C@H](C2)c2c(NC(=O)Nc4ccccc4)ccc(=O)n2C3)cc1	HEK cytotox 10µM
COc1cccc(CN2Cc3cc(NC(=O)c4cccc(OC)c4)ccc3OCC2=O)c1	3T3 cytotox inconclusive, Luciferase inh inconclusive, HEK cytotox 25.1µM
Cc1[nH]c2c(c1C(=O)N1CCCC(CCc3ccc(F)cc3)C1)C(=O)CCC2 (centres undefined)	hNpr1 antagonist inconclusive, 3T3 cytotox inconclusive, HEK cytotox 31.6µM
CC(C)CCN1CCc2c(sc3ncnc(N4CCN(C)CC4)c23)C1	HEK cytotox inconclusive
Cc1cc(C(=O)N2CCCCCCNC(=O)CC2)nn1C	none
Cc1ccc(-c2noc([C@@H]3Cc4nc[nH]c4CN3C(=O)CCC(=O)O)n2)cc1	Luciferase inh inconclusive
CC(=O)N1CCC2(CC1)CC(N(Cc1ccc(F)cc1)C1CC1)CCO2 (centres undefined)	none
O=C1NC(=NC2CCCCC2)C2(CCN(Cc3cccnc3)C2)N1c1cccnc1 (centres undefined)	3T3 cytotox 40µM (no result: hNpr1 antagonist, Luciferase inh)
COc1ccc(S(=O)(=O)N2CCC(CC(=O)NCc3ccccc3)C2)cc1 (centres undefined)	none
O=C1NCCOCCCN(C(=O)Nc2ccc3c(c2)OCCO3)[C@H]2CCCC[C@@H]12	Luciferase inh 32µM
O=C1c2cnc(-c3ccc(F)cc3)nc2OCCN1Cc1ccc(F)cc1F	3T3 cytotox inconclusive, HEK cytotox inconclusive
COc1ccccc1CCn1cnc(-c2ccccc2)c1-c1cn(C)nc1C	3T3 cytotox inconclusive, HEK cytotox 79µM
Cc1ccc(S(=O)(=O)N2CCC(OC3CCN(Cc4ccccc4)CC3)CC2)c(C)c1	3T3 cytotox 32µM, HEK cytotox inconclusive
Cc1nn(C)c2nc(-c3ccccn3)nc(N3CCC(c4ccc(F)cc4)C3)c12 (centres undefined)	HEK cytotox 40µM
Cc1nc(C)c(C(=O)N2CC[C@@H]3CN(Cc4ccccc4)[C@@H]3C2)s1	none (no result: hNpr1 antagonist, Luciferase inh)
CCc1nncn1C1CCN(S(=O)(=O)c2ccc(Cl)c(C)c2)CC1	3T3 cytotox inconclusive, HEK cytotox inconclusive
c1cc(-c2cc(-c3ccncc3)c3cncn3c2)c2cc[nH]c2c1	3T3 cytotox inconclusive, HEK cytotox 89µM
O=C(c1ccccc1)N1CCC2(CC1)CC(N(Cc1ccc(F)cc1)C1CC1)CCO2 (centres undefined)	3T3 cytotox inconclusive, HEK cytotox 44.7µM
COc1ccc(-c2noc(-c3cccn3CC(=O)Nc3cccc(C#N)c3)n2)cc1F	HEK cytotox inconclusive
CN(C(=O)c1cnc2n1CCN(CCc1ccccc1)CC2)c1ccccc1	3T3 cytotox inconclusive, HEK cytotox inconclusive
COCc1cc(C[C@@H]2C[C@H](NCc3cccnc3)C2(C)C)no1	none
CC(=O)Oc1ccccc1C(=O)Nc1ccc2c(c1)CN(Cc1ccc(Cl)cc1)C(=O)C(C)O2 (centres undefined)	hNpr1 antagonist inconclusive, 3T3 cytotox 25.1µM, HEK cytotox inconclusive
CCOC(=O)CNC(=O)CCc1conc1-c1ccc(OC)cc1	Luciferase inh inconclusive
COc1cc(C(=O)NC2CCN(c3cc(-c4cccs4)[nH]n3)C2)cc(OC)c1OC (centres undefined)	3T3 cytotox inconclusive, HEK cytotox inconclusive
COc1ccc(-c2cnc([C@@H]3COCCN3Cc3ccccc3O)[nH]2)cc1	3T3 cytotox inconclusive
O=C(Cc1cccc(F)c1)N1CCOCC12CCN(Cc1ccccc1)CC2	3T3 cytotox 100µM, HEK cytotox inconclusive
Cc1noc(C)c1-c1cc2cc(CO)oc2c(-c2ccc(F)c(Cl)c2)n1	3T3 cytotox 22.4µM, HEK cytotox 50.1µM
O=C(OCc1ccccc1)N1CCC(Oc2cnc3c(ccn3-c3cncnc3)c2)CC1	hNpr1 antagonist inconclusive, 3T3 cytotox inconclusive, HEK cytotox 79µM
O=C1[C@@H]2C[C@@H](CN2Cc2cnc3ccccc3c2)Oc2ccccc2N1CC1CC1	3T3 cytotox inconclusive, HEK cytotox 50.1µM
CC1CCN(S(=O)(=O)N2CCC(C(=O)N3CCC(Cc4nncn4CC4CC4)CC3)CC2)CC1	none
COCCc1noc(C2CNC2)n1	3T3 cytotox 17.8µM, HEK cytotox 8.91µM
O=C1NCCCCCCN(Cc2ccc(C(F)(F)F)cc2)[C@H]2CCC[C@@H]12	3T3 cytotox inconclusive, HEK cytotox 40µM
COCC(=O)N[C@H]1C[C@@H](Cc2cc(CN(C)C)on2)C1(C)C	none
O=C(Nc1ccccc1)[C@@H]1C[C@@H](c2cccc(C(F)(F)F)c2)N(CC2CCOCC2)C1	hNpr1 antagonist inconclusive, 3T3 cytotox inconclusive, HEK cytotox 56µM
O=C(CCc1cc(=O)[nH]o1)N[C@@H]1CCOC[C@H]1O	HEK cytotox inconclusive
COc1ccc(Cl)cc1C(=O)NC1CCN(c2cc(-c3cccs3)[nH]n2)CC1	3T3 cytotox 7.94µM, HEK cytotox inconclusive
COCCc1noc(CC2CCOC3(CCN(S(=O)(=O)c4cccc5cccnc45)CC3)C2)n1 (centres undefined)	HEK cytotox inconclusive (no result: hNpr1 antagonist, Luciferase inh)
COCCN1Cc2[nH]nc(-c3cccc(OC)c3)c2CC1=O	3T3 cytotox 100µM, HEK cytotox inconclusive
COc1ccc(C(=O)N2CCC(N3C[C@H](O)C[C@H]3C(=O)NC3CCCCC3)CC2)cc1F	none
COc1ccc(-c2ccc(C(=O)N3CCC(NC(=O)C4CC4)C3)cc2)nn1 (centres undefined)	none (no result: hNpr1 antagonist, Luciferase inh)
Cc1noc(C)c1Cn1cc2c3c(cccc31)[C@H](CC(C)C)N[C@H](C(=O)NCc1ccco1)C2	3T3 cytotox 20µM, HEK cytotox inconclusive
O=C(NCc1cccc(-c2ccccc2)c1)C1CC(=O)N(C2CC2)C1 (centres undefined)	none
COCCNc1ncc(-c2ccncc2)c2c1OCC2	3T3 cytotox inconclusive
